In the supplement of paper PMC6555819:

How the values were obtained:
Test in all cases: PBM binding z-score (relative to random genomic background probes); higher = stronger binding; sequences stand for … in GC…GCGATTGACAGCGTAGAATGAAGG
[1] = test system: FXR:RXRa (NR concentration 270 nM, RXRa partner concentration 90 nM)
Outline: (§1)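 Random background probes are the reference for binding z-scores. These scores derive from regression-normalized fluorescence on custom Agilent 4×180K protein-binding microarrays incubated 1 h with ligand-free nuclear receptor dimers. Binding was detected with antibodies against each partner (one per run).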

[2] = test system: LXRa:RXRa (NR concentration 270 nM, RXRa partner concentration 90 nM)
Outline: as §1

[3] = test system: LXRa homodimer (NR concentration 270 nM)
Outline: as §1

[4] = test system: LXRb:RXRa (NR concentration 270 nM, RXRa partner concentration 90 nM)
Outline: as §1

[5] = test system: LXRb homodimer (NR concentration 270 nM)
Outline: as §1

[6] = test system: PPARa:RXRa (NR concentration 270 nM, RXRa partner concentration 90 nM)
Outline: as §1

[7] = test system: PPARg:RXRa (NR concentration 180 nM, RXRa partner concentration 90 nM)
Outline: as §1

[8] = test system: PPARg:RXRa 270nM:90nM, anti-RXR (NR concentration 270 nM, RXRa partner concentration 90 nM)
Outline: as §1

[9] = test system: PPARg:RXRa 30nM:10nM, anti-RXR (NR concentration 30 nM, RXRa partner concentration 10 nM)
Outline: as §1

[10] = test system: PPARg:RXRa 90nM:30nM, anti-RXR (NR concentration 90 nM, RXRa partner concentration 30 nM)
Outline: as §1

| Sequence | PBM binding z-score [1] | PBM binding z-score [2] | PBM binding z-score [3] | PBM binding z-score [4] | PBM binding z-score [5] | PBM binding z-score [6] | PBM binding z-score [7] | PBM binding z-score [8] | PBM binding z-score [9] | PBM binding z-score [10] |
| --- | --- | --- | --- | --- | --- | --- | --- | --- | --- | --- |
| CCAGACATGTGAAAGGTAACTCAGTCTGGTACGC | -0.293 | -0.0217 | 0.0919 | 0.07 | 0.186 | 1.02 | 1.63 | 2.44 | 0.62 | 2.1 |
| TCTAGTAGATCAAGCAGGTTAAGAAAGCCTGAGT | -0.193 | -0.025 | -0.279 | 0.194 | -0.909 | 0.517 | -0.406 | 1.3 | 2.82 | 1.92 |
| TCTGCTAGGTCAACGATGCTCAGCTAATCTGCTA | 2.94 | 1.88 | -0.569 | 1.22 | -0.547 | 3.02 | 2.04 | 2.92 | 1.7 | 2.32 |
| GCGACTGGGGCATCAGCAGGTTACCATCACTTAA | -0.298 | -0.121 | -0.321 | 0.504 | -0.992 | 0.811 | 0.679 | 0.547 | -0.615 | -0.341 |
| AGAATGAGGTTGCCAAAGATCAGGGAAACGCTTG | 0.0162 | 0.364 | -0.555 | 0.0727 | -0.656 | 0.857 | 0.786 | 0.932 | 0.289 | 0.435 |
| TCATATAGTTAAACAGGTGAAAGTCCGTAAGTTA | 1.06 | 1.1 | 0.478 | 1.1 | 0.356 | 1.7 | 1.25 | 2.68 | 4.38 | 3.42 |
| GGAACGAGGGCAAAGTTGATAGGATCTGTCGACG | 1.38 | 1.05 | -0.433 | 0.86 | -0.537 | 4.22 | 6.9 | 6.73 | 5.71 | 6.95 |
| ATATGTAGGTTCTCGGGTCATTCAGTTTGCGCAT | 2.58 | 2.33 | 1.35 | 2.78 | 0.765 | 3.89 | 3.39 | 3.71 | 1.14 | 2.94 |
| CGATCTAGGTCAAGGACAGTGAATCTCCGCACGC | 3.25 | 2.07 | 0.0913 | 1.3 | -0.135 | 4.43 | 7.27 | 5.87 | 3.68 | 5.55 |
| CAGACAGGGTCAGCTAGGCCAGAGTAGGGACGGC | 4.38 | 2.22 | -0.426 | 1.75 | -0.493 | 4.34 | 2.66 | 2.47 | 0.42 | 1.51 |
| CCTGCTAGGTCAATGGTCAACTAAAGCAGCTCGC | 3.09 | 2.16 | -0.236 | 1.83 | -0.0517 | 3.42 | 5.68 | 5.74 | 4.25 | 5.51 |
| TCATATAGGTAAGGGTGAAAGTCGAACGATATGA | 0.857 | 0.803 | -0.00999 | 0.694 | -0.563 | 2.47 | 2.7 | 3.29 | 3.87 | 3.72 |
| CGAACTAGGTCATTGACAGGACAGTGTATAGTAA | 4.45 | 3.09 | 0.874 | 2.13 | 0.106 | 4.79 | 7.66 | 6.32 | 3.42 | 5.88 |
| AGTCAAAGTTCAGGACGAGGTAACGTCAAGCACG | 4.26 | 3.98 | 1.22 | 1.77 | -0.0254 | 3.5 | 4.43 | 4.98 | 1.87 | 4.04 |
| GGAACGAGGGCAATGTTGATAGCATCTGTCGACG | 0.66 | 0.337 | -0.33 | 0.395 | -0.557 | 1.66 | 1.4 | 1.49 | 0.128 | 0.931 |
| TATACAGGGTCAAAGGCCACAGTACGAATGTCGA | 7.15 | 6.26 | 2.88 | 5.26 | 2.68 | 6.52 | 9.43 | 8.36 | 7.28 | 8.74 |
| CGGACTAGGTCAGAACAGGACAGTGAAGGATGAT | 1.12 | 0.71 | -0.0673 | 0.176 | -0.579 | 2.36 | 4.2 | 3.5 | 1.01 | 2.58 |
| TATACAGGGTCAAAGGCCAGAGTTCGAATGTCGA | 7.08 | 6.38 | 3.94 | 4.81 | 2.5 | 6.15 | 8.48 | 7.27 | 5.54 | 7.17 |
| CGAACGAGGGCAGGAGTTGATAGCAAATGCCGAT | -0.327 | -0.217 | -0.463 | -0.569 | -1 | 0.441 | 1.17 | 1.46 | -0.21 | 1.07 |

| Sequence | PBM binding z-score [1] | PBM binding z-score [2] | PBM binding z-score [3] | PBM binding z-score [4] | PBM binding z-score [5] | PBM binding z-score [6] | PBM binding z-score [7] | PBM binding z-score [8] | PBM binding z-score [9] | PBM binding z-score [10] |
| --- | --- | --- | --- | --- | --- | --- | --- | --- | --- | --- |
| TCTAGGTGGTCACGGAGGTCACACACGACGGGTA | 3.81 | 3.68 | 2.06 | 3.28 | 0.0895 | 4.01 | 3.58 | 4.2 | 3.06 | 3.96 |
| TAGCCTAGGTTATTCAGGGGCCAGTATAGAAAGC | 0.502 | 1.27 | -0.0903 | 1.24 | 0.216 | 0.523 | 0.241 | -0.0507 | -0.33 | 0.0793 |
| GCTATTAGTTGAGAGGGCAACCGAATGATTCTCG | 0.249 | 0.428 | 0.355 | 0.434 | -0.23 | 1.38 | 1.03 | 2.25 | 0.553 | 1.53 |
| TCTCGGAGGACACGAAAGGTAAGAGCTCGACATC | 0.311 | -0.0644 | -0.636 | -0.242 | -1.12 | 0.039 | 0.278 | 0.941 | 2.19 | 1.28 |
| CCAGAGAGGTGAGAAGGTAACTCAGCCTCGATTA | 0.595 | 0.597 | -0.207 | 1.02 | -0.739 | 2.17 | 0.83 | 1.36 | 0.216 | 0.457 |
| GGTACAGGGTCAAGGCCAGAGTACGCGTATTGAT | 6.7 | 3.85 | 0.0121 | 3.89 | -0.206 | 5.92 | 5.62 | 5.68 | 2.38 | 4.07 |
| GCTCGGAGGGCAAGGTCAGAGCTTTGTCCGTAGA | 2.16 | 2.05 | -0.485 | 1.26 | -1.03 | 3 | 1.23 | 2 | -0.62 | 0.771 |
| ATACCAAGGTGATTGTGAGGTCGTTGATACTAAC | 2.01 | 2.09 | 1.51 | 1.81 | 0.313 | 1.79 | 0.442 | 0.649 | 0.0726 | 0.48 |
| TCTTGTAGAACAAGCAGGTTAAGAAAGCCTGAGT | 0.0411 | -0.117 | -0.158 | -0.0832 | -0.582 | 0.777 | -0.27 | 1.19 | 2.58 | 1.82 |
| TCTATTAGTTGAAGGGCAACCAACGAGTCCGTTT | 0.452 | 0.763 | 0.54 | 0.694 | 0.122 | 0.554 | -0.00575 | 1.94 | 3.75 | 2.69 |
| CCTCGGAGGACAACATGAGGTCAGAGCTGCCAGA | 1.56 | 3.37 | 3.95 | 2.18 | -0.278 | 2.38 | 0.717 | 0.534 | -0.623 | 0.0899 |
| TCATATAGGTAAATGCTATGTGAAAGTCCGATCT | 0.801 | 0.648 | 0.000605 | 0.522 | -0.0167 | 1.13 | 1 | 2.16 | 3.62 | 3.03 |
| TCGAGTGGGTTAGGGGCATTCAGAATGGCGTCGA | 0.437 | 0.401 | 0.0912 | 1.41 | 0.759 | 1.46 | 0.402 | 1.73 | 0.9 | 1.31 |
| AGAATGAGGTTATACGTAGATCGGGGAAGAAAGT | 2.27 | 2 | 0.119 | 1.96 | 0.366 | 3.29 | 1.84 | 2.15 | 0.629 | 1.49 |
| TCATATAGGTAAAGGTGAGAGTCGAACGATATGA | 0.752 | 0.731 | -0.322 | 1.01 | -0.291 | 2.5 | 3.11 | 4.06 | 4.06 | 3.83 |
| ACTTTTAGTTGAGACGAGGGCAACCGATAGGTTG | 0.762 | 0.517 | -0.32 | 0.176 | 0.689 | 0.546 | 0.448 | 0.362 | 0.289 | 0.332 |
| ACTCAAAGTTCACTAGGTAACGTAAGATTCAGCT | 5.32 | 5.16 | 3.54 | 3.55 | 1.83 | 4.73 | 5.15 | 5.21 | 2.16 | 4.22 |
| GCTAGTTGGTCCGTAAAAGGTCACACACCGGTCG | 3.14 | 4.48 | 3.93 | 3.92 | 0.618 | 4.14 | 1.33 | 3.29 | 0.779 | 2.39 |
| CTCGAAAGGTCGTGCTCAGGTGAGTCTACCAAAC | 4.93 | 3.85 | 0.251 | 3 | 0.082 | 4.65 | 2.04 | 3.85 | 0.42 | 2.48 |
